Measurements taken from PubChem BioAssay AID1259336 (Sattelle Laboratory, UCL Respiratory, Division of Medicine, …, 2017).
Active and inactive are the calls of the source. No stated cut-off is given here; in the data, active means log2 fold change growth below about -1.8; inactive means the rest.

Assay: anthelmintic activity against nematode growth – whole organism, log2 fold change (AID 1259336);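 further: growth scored by imaging after five days at 20 °C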
Details: C. elegans growth, anthelmintic screen; stronger effect = lower value

log2 fold change growth, active:
CC(C)(C)CN1C(=O)C(c2ccccc2)(c2ccccc2)N=C1N -5.48

log2 fold change growth, inactive:
N=C(N)c1ccc(-c2cc(-c3ccccc3)on2)cc1 0.247
Clc1cccc(CO[C@H]2CCc3ccccc3[C@@H]2n2ccnn2)c1 0.571
CC(C)(C)n1nc(-c2ccccc2)c2c(N)ncnc21 -0.162
CS(=O)(=O)c1ccc(C(=O)N(C[C@H]2CCCO2)c2nc3ccccc3s2)cc1[N+](=O)[O-] 0.211
Cc1nc(-c2ccccn2)nc(NCCc2ccc(S(C)(=O)=O)cc2)c1Cl -0.702
c1ccc(C[C@@H]2CN(c3nccc(Oc4ccc(-n5ccnc5)cc4)n3)CCN2)cc1 0.11
Cc1cc(Cl)c(S(=O)(=O)N2CCCC2)cc1OCC(=O)NC1CCCCC1 -0.00734
O=C(CN1CCOCC1)Nc1ccc2ncnc(Nc3ccc(OCc4cccc(F)c4)c(Cl)c3)c2c1 -0.76
CS(=O)(=O)N1CCC(Cn2nc(Cc3cccc4ccccc34)c3c(N)ncnc32)CC1 -0.695
CC(C)(C)C(=O)N(CCCCCCN1C[C@H](O)[C@@H](O)[C@H](O)[C@H]1CO)C1CCCCCC1 -0.767
COc1cc(C2=NCCN2)cc2cc(-c3ccc(C4=NCCN4)cc3)oc12 0.303
CC1(C)Cc2c(c(N3CCOCC3)nc3snc(Br)c23)CO1 0.562
N#Cc1nc(-c2ccccc2F)oc1NCCc1ccccc1 -0.468
O=C(NCCc1ccn(-c2ccccc2)n1)C1CCCCC1 0.0936
Cn1ccnc1CNCCS(=O)(=O)c1cccc(Nc2ccc(-c3cccc(F)c3)cn2)c1 0.155
CC(=O)NC[C@H]1CN(c2ccc(-c3ccc(CNCc4cn[nH]n4)cc3)c(F)c2)C(=O)O1 0.387
CC1=Nc2ccc(Cl)cc2[C@H](c2ccccc2)N1CCNC(=O)CN(C)C 0.44
COc1ccc(Nc2ccccc2NC(=O)c2ccc(=O)[nH]c2)cc1 -0.31
COc1ccc([C@@H]2CC(c3cccs3)=NN2C(=O)c2ccco2)cc1OC -0.296
Cc1ccc2[nH]c([C@H]3CCCNC3)c(-c3ccncc3)c2c1 0.649
O=C1Nc2ccc(Br)cc2[C@@]12NCCc1c2[nH]c2ccccc12 -0.19
FC(F)(F)c1cnc(Sc2nnc(-c3ccncc3)o2)c(Cl)c1 -0.0782
CC1CC1C(=O)NC1CCN(CC2(c3ccccc3)CCCCC2)CC1 (stereo not drawn) 0.347
COc1ccc(-c2nn(C(C)C)c3ncnc(N)c23)cc1OC 0.278
C[C@@H](C(=O)Nc1ccc2oc(-c3ccncc3)nc2c1)c1ccccc1 0.0616
CCN(CC)CCCCCCNc1cc(OC)cc2c(C)ccnc12 -0.053
CCCn1nnc(NC(=O)COc2ccc(C3CCCCC3)cc2)n1 0.0714
FC(F)(F)c1ccc(N(c2cccnc2)C2CCN(c3ccc(C(F)(F)F)cn3)CC2)cc1 -0.44
Cc1nn(C(=O)Nc2cccc(C(F)(F)F)c2)c(C)c1Sc1ncccn1 -0.494
Cc1ccc(-c2cc(C(=O)Nc3cccnc3)c3cc(Br)ccc3n2)cc1 -0.0922
O[C@@H](c1cc(C(F)(F)F)nc2c(C(F)(F)F)cccc12)[C@H]1CCCCN1 -0.189
COc1cc(C2=NCCN2)ccc1-c1cn(-c2cccc(C3=NCCN3)c2)nn1 -0.121
Cc1[nH]n2c(=O)c3c(nc2c1-c1ccc(F)cc1)CCCC3 -0.19
Cc1cccnc1NC(=O)c1cccc(OCc2c(C)noc2C)c1 0.0511
CC(C)(C)n1nc(Cc2ccc(F)c(Cl)c2)c2c(N)ncnc21 -1.01
Nc1nccc2ccc(-c3ccc4nccn4c3)cc12 0.14
Nc1ccc2ncnc(Nc3ccc(OCc4cccc(F)c4)c(Cl)c3)c2c1 -0.0667
